Hit rate of the full screen: of about 48,000 compounds, about 13,000 (27%) showed an effect of 50% or more. Some of the results follow.

For the assay, the system named is Wolbachia pipientis. The assay can be described thus: Anti-Wolbachia Cell-Based Screen. It counts as functional. Also noted: scale not given: in the data most compounds retested in dose-response had high values. Particulars: 5 µM.
On to `CC(C)(C)OC(=O)Cn1nc(C2CC2)cc(C(F)(F)F)c1=O`, for which the “Percent Effect” value was 2.885%.

With `CC(C)c1ncc(CN2CCCC2c2[nH]ncc2C(=O)N(C)C)cn1` (stereo unspecified), the “Percent Effect” value is 138.1%.

In the case of `COCC(=O)N[C@H](C)c1c(-c2ccc(Cl)cc2)noc1C(=O)O`, the “Percent Effect” value is listed as -3.12%.

As to `Cc1ccccc1[C@@H]1CN(Cc2ccc(C(F)(F)F)nc2)C[C@H]1C(=O)O`, the “Percent Effect” value is 28.6%.

Take `CC(C)c1noc([C@@H]2C[C@H](NS(=O)(=O)Cc3ccccc3)CN2C)n1`: the “Percent Effect” value is -6.361%.

Consider `Cc1csc(C(Cc2ccsc2)NC(=O)CN(C)Cc2ccccn2)n1.Cl` (stereo unspecified), for which the “Percent Effect” value turned out to be 143%.

On to `c1ccc2c(N3CCCCC3Cn3cncn3)ncnc2c1` (stereo unspecified), for which the “Percent Effect” value was found to be -5.98%.

On to `Cc1ccc(CN2CCC3(CC(=O)N(c4cccc(F)c4)C3)C2)o1.O=C(O)C(F)(F)F` (stereo unspecified), for which the “Percent Effect” value is 18.19%.

`CCN(C(=O)CN1CCCC1c1ccc(OC)cc1)c1ccccc1C` (stereo unspecified): the “Percent Effect” value was 3.108%.

Regarding `O=S(=O)(c1ccccc1)N1CCCC1c1cc[nH]n1` (stereo unspecified), the “Percent Effect” value was found to be 100.7%.

On to `CN1CCN(c2ccc(NC(=O)c3cccs3)c(C(F)(F)F)c2)CC1`, for which the “Percent Effect” value came out at -12.21%.

Take `O=C(Cc1ccccn1)N1CCC2(CCCN(CC3CCOCC3)C2)C1` (stereo unspecified): the “Percent Effect” value was found to be -4.093%.

With `O=C(NCCc1ccccc1Cl)NCC1(O)CCSC1` (stereo unspecified), the “Percent Effect” value was 5.482%.

As for `OCCN1CCC(c2csc(Nc3cnccn3)n2)CC1`, the “Percent Effect” value came out at 83.21%.

For `O[C@@H]1C[C@@H](c2nc(-c3ccc(F)cc3)no2)N(C2CCOCC2)C1`, the “Percent Effect” value stood at -13.07%.

As for `O=C(CN1C(=O)c2ccccc2CS1(=O)=O)c1ccccc1`, the “Percent Effect” value is -5.153%.

As to `CC(C)n1c2ccccc2c2c1cc(C(=O)N(C)C)n2S(C)(=O)=O`, the “Percent Effect” value came out at 91.91%.

On to `CCc1cc(C(=O)N2CCCC(c3[nH]ncc3S(C)(=O)=O)C2)no1` (stereo unspecified), for which the “Percent Effect” value amounted to 122.4%.

For `Cc1cccc(-c2nc(CN3CCOCS3(=O)=O)c(C)o2)c1`, the “Percent Effect” value is recorded as 4.701%.

As for `CN1CC2(CNCCN(C(=O)Nc3ccccc3)C2)CC1=O.O=C(O)C(F)(F)F` (stereo unspecified), the “Percent Effect” value is on record as -22.36%.

As to `CC(NC(=O)NCc1ccccn1)c1cccs1` (stereo unspecified), the “Percent Effect” value was found to be 95.38%.

`COCCCC1CCCCN1C(=O)c1ccc(SCCO)cc1` (stereo unspecified): the “Percent Effect” value was -1.649%.

For `Cc1nn(C)c(C)c1C1CCCN1Cc1nc(-c2ccco2)no1` (stereo unspecified), the “Percent Effect” value was 17.11%.

Turning to `Cn1cc(C2CCCN2C(=O)Cc2n[nH]c3ccccc23)cn1` (stereo unspecified), the “Percent Effect” value was -7.231%.

As for `CNC(=O)c1cc2c(nc1N(C)C)CCN(c1ncc(C)cn1)CC2.O=C(O)C(F)(F)F`, the “Percent Effect” value was 101.6%.

As to `CCN(CC)[C@@H]1CN(S(=O)(=O)c2cn(C)cn2)[C@@H]2CCCO[C@H]12`, the “Percent Effect” value is -3.081%.

Consider `CN1CC2(CCN(C(=O)c3ccc(=O)n(C)c3)CC2)CC1=O`, for which the “Percent Effect” value is recorded as 119.6%.

Turning to `CCc1nc2c(NCC3COc4cc(OC)ccc4C3)ncnc2o1` (stereo unspecified), the “Percent Effect” value is -96.33%.

As for `Cc1nnc(NC(=O)NCc2ccc(N3CCN(C)CC3)nc2)s1`, the “Percent Effect” value was 5.046%.

With `CN(C)c1nc(O)cc(C2CCN(C(=O)Cc3ccccn3)C2)n1` (stereo unspecified), the “Percent Effect” value is given as 148.4%.

As to `CC(=O)Nn1c(C)cc(CN2CCC(C(=O)N3CCCC3)CC2)c1C`, the “Percent Effect” value is recorded as 13.77%.

`O=C(O)C(F)(F)F.O=C1CC[C@@H]2[C@@H](CCN2C(=O)c2ccsc2)N1Cc1ccncc1`: the “Percent Effect” value was -34.69%.

With `CCOC(C)c1noc(CN2CCCN(c3ccccn3)CC2)n1` (stereo unspecified), the “Percent Effect” value is listed as 3.417%.

As to `CCn1c(C(=O)N2CCN(CC[S+](C)[O-])CC2)cc2ccccc21` (stereo unspecified), the “Percent Effect” value is 101.9%.

As for `CC(C)OCCCNC(=O)CS(=O)(=O)Cc1cccc(Cl)c1`, the “Percent Effect” value is on record as 109.4%.

Take `CCc1nc(CN2CCCN(C(=O)CC3CCCC3)CC2)cs1`: the “Percent Effect” value is -10.08%.

For `COc1ncnc(N)c1CNCc1ccccc1-n1cccn1`, the “Percent Effect” value is on record as 108.1%.

Turning to `Cc1ncsc1CCN(C)Cc1cc2n(n1)CCN(Cc1ncc[nH]1)C2`, the “Percent Effect” value was determined as 0.3121%.

`Cn1cccc(NC(=O)COc2ccc(Cl)cc2)c1=O`: the “Percent Effect” value amounted to -8.548%.

For the molecule `CC(C)(C#N)CCCS(=O)(=O)c1nccn1-c1cccc(F)c1`, the “Percent Effect” value was found to be -8.679%.

In the case of `C=C(C)COc1cccc(C(=O)N(C)C(C)c2ccncn2)c1` (stereo unspecified), the “Percent Effect” value was -7.553%.

As for `CCCNC(=O)c1sc(Nc2ccc(Cl)cn2)nc1C`, the “Percent Effect” value is on record as 11.67%.

Turning to `CC(Nc1nc2c(cnn2C)c(=O)[nH]1)c1ccc(F)cc1` (stereo unspecified), the “Percent Effect” value is on record as -20.73%.

On to `COc1nn(C)c2c1CCCN(S(=O)(=O)c1cccs1)C2`, for which the “Percent Effect” value is given as 2.697%.

As to `Cc1nnc(N2C[C@@H]3CCCO[C@@H]3[C@H](N(C)C)C2)s1`, the “Percent Effect” value is -8.785%.

`Cc1ccccc1C1CCN(C(=O)CCNC(=O)C(C)(C)C)C1` (stereo unspecified): the “Percent Effect” value is reported as -3.334%.

Turning to `CCc1ccc(C2CCCCCN2C(=O)CNC(=O)NC2CC2)o1` (stereo unspecified), the “Percent Effect” value was -27.64%.

For the molecule `CC1CCN(S(=O)(=O)N2CCCC(c3cccc(C(=O)O)c3)C2)CC1` (stereo unspecified), the “Percent Effect” value is reported as -0.2169%.

Consider `CC(=O)c1ccc(C(=O)N2CCCCC2c2nc[nH]n2)cc1` (stereo unspecified), for which the “Percent Effect” value was -8.755%.

Take `CSC(C)C(=O)N1CCC(Oc2cc(C)ccc2F)(C(=O)O)CC1` (stereo unspecified): the “Percent Effect” value is on record as -19.74%.

Regarding `Cc1cc(CN2CCC(CNC(=O)c3ccc(O)c(Cl)c3)C2)[nH]n1` (stereo unspecified), the “Percent Effect” value was found to be 12.57%.

Regarding `CC(C)C(Sc1nnnn1C1CC1)C(=O)NCc1cccnc1` (stereo unspecified), the “Percent Effect” value was 0.8079%.

On to `COc1ccc(C)cc1CC(=O)NC(CC(=O)O)c1ccc(F)cc1` (stereo unspecified), for which the “Percent Effect” value came out at 6.211%.

Regarding `CN1CCN(C[C@H]2CC[C@@H](Cc3ccc(CN4CCCC4)cc3)O2)CC1`, the “Percent Effect” value is -1.169%.

As to `Cc1nc(O)cc(CCNC(=O)CC[C@@H]2CCCN3CCCC[C@H]23)n1`, the “Percent Effect” value was -10.54%.

For the molecule `c1nc(CSc2nnc(C3CC3)s2)cs1`, the “Percent Effect” value amounted to -11.09%.

The values are drawn from ChEMBL document CHEMBL3988442, “University of Dundee, Small-Polar-MMV Screening Library” (2021).
